Inconclusive results are not listed. Active and inactive are the calls of the source. Unless noted, calls follow the shape of the dose curve; as a rule, active = well fitted curve in the direction sought with a large enough effect; inconclusive = small, poorly fitted or top-dose-only effect, or another doubt; inactive = no such curve, though single readings can be large; an effect the other way counts as inactive or inconclusive.
Assays:
[1] = biological target: Ubiquitin carboxyl-terminal hydrolase 1 (Homo sapiens) (UniProt O94782); experiment: Inhibitors of USP1/UAF1: Pilot qHTS (AID 504865);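 also: rhodamine fluorescence freed from ubiquitin-rhodamine substrate followed over time; top concentration of the series differs between compounds; % is scaled to controls: 0 for no effect and ±100 for the full control effect; nearly all actives have a fitted effect of over 35% in size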
How it was run: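 USP1/UAF1 complex (1nM) preincubated with compound 15 min at room temperature, then Ub-Rho substrate (150nM final) added. Fluorescence read kinetically at 480/540 nm, 6 reads every 60 seconds. Buffer: 50mM HEPES pH 7.8, 0.5mM EDTA, 0.1 mg/ml BSA, 1mM TCEP, 0.01% Tween-20.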

[2] = biological target: Luciferin 4-monooxygenase (Photinus pyralis) (UniProt P08659); experiment: Biochemical firefly luciferase enzyme assay for NPC (AID 624030);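 also: purified P. pyralis luciferase at 10 nM with luciferin and ATP substrate; 0% = DMSO and -100% = full luciferase inhibition by PTC124 control; nearly all actives have a fitted effect of over 70% in size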
How it was run: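 Purified P. pyralis luciferase at 10 nM in 50 mM Tris Acetate (final), luminescence read within 5 minutes of enzyme addition to compounds. Activity normalised to PTC124 versus DMSO; concentration-response curves classed by r2, magnitude and activity.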

[3] = S16 Schwann cell viability assay (CellTiter-Glo assay) (AID 624031);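 also: native untransfected S16 rat Schwann cells; cellular ATP luminescence as a viability measure; plate controls were DMSO-treated cells for no effect and cell-free wells for full effect; nearly all actives have a fitted effect of over 70% in size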
How it was run: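 Parental S16 cells, 24 h compound, 37 °C. ATP-luminescence viability; DMSO = 0% activity, empty wells as reference; curves classified by fit quality and efficacy.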

[4] = S16 Schwann cell PMP22 intronic element firefly luciferase assay (AID 624032); also: potency is read from the fitted curve at half-maximal effect; nearly all actives have a fitted effect of over 30% in size
How it was run: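 Rat S16 Schwann cells stably carrying firefly luciferase driven by a PMP22 intronic element, in 10% FBS, treated 24 h at 37 C. ONE-Glo luminescence normalized to PTC124 control and DMSO (0%); curves classed by r2, magnitude and activity.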

[5] = S16 Schwann cell PMP22 intronic element beta-lactamase assay (AID 624044; calls by dose curve;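 also: 0% = DMSO and -100% = potassium clavulanate positive control; nearly all actives have a fitted effect of over 15% in size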)
How it was run: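 Beta-lactamase reporter under a PMP22 intronic regulatory element in stable S16 rat Schwann cells; 24 h compound exposure. 460 nm blue signal normalized between DMSO (0%) and potassium clavulanate, with 535 nm FRET tracking viability; curves classed by r2 and response.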

[6] = qHTS profiling for inhibitors of Plasmodium falciparum proliferation (AID 504749);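 also: 0% = DMSO vehicle and full inhibition = artemisinin control; nearly all actives have a fitted effect of over 60% in size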; details: P. falciparum in erythrocytes, SYBR Green DNA, 72 h, at 28.7 µM (top of the series)
How it was run: (§1)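 SYBR Green fluorescence (ex 485 nm, em 535 nm) reports parasite DNA after 72 h compound exposure of infected red cells at 0.3% parasitemia, 2.5% hematocrit; signal normalized to 0.29 uM artemisinin and vehicle wells.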

3D7 = experiment: as above; details: P. falciparum in erythrocytes, SYBR Green DNA, 72 h; series mostly up to 28.7 µM
How it was run: as §1

7G8 = experiment: as above; details: P. falciparum in erythrocytes, SYBR Green DNA, 72 h; series mostly up to 28.7 µM
How it was run: as §1

AA1029 = experiment: as above; details: P. falciparum in erythrocytes, SYBR Green DNA, 72 h; series mostly up to 28.7 µM
How it was run: as §1

AS120 = experiment: as above; details: P. falciparum in erythrocytes, SYBR Green DNA, 72 h; series mostly up to 28.7 µM
How it was run: as §1

ATS189 = experiment: as above; details: P. falciparum in erythrocytes, SYBR Green DNA, 72 h; series mostly up to 28.7 µM
How it was run: as §1

ATS95 = experiment: as above; details: P. falciparum in erythrocytes, SYBR Green DNA, 72 h; series mostly up to 28.7 µM
How it was run: as §1

C2A = experiment: as above; details: P. falciparum in erythrocytes, SYBR Green DNA, 72 h; series mostly up to 28.7 µM
How it was run: as §1

CP185 = experiment: as above; details: P. falciparum in erythrocytes, SYBR Green DNA, 72 h; series mostly up to 28.7 µM
How it was run: as §1

CP191 = experiment: as above; details: P. falciparum in erythrocytes, SYBR Green DNA, 72 h; series mostly up to 28.7 µM
How it was run: as §1

CP192 = experiment: as above; details: P. falciparum in erythrocytes, SYBR Green DNA, 72 h; series mostly up to 28.7 µM
How it was run: as §1

CP194 = experiment: as above; details: P. falciparum in erythrocytes, SYBR Green DNA, 72 h; series mostly up to 28.7 µM
How it was run: as §1

CP201 = experiment: as above; details: P. falciparum in erythrocytes, SYBR Green DNA, 72 h; series mostly up to 28.7 µM
How it was run: as §1

CP203 = experiment: as above; details: P. falciparum in erythrocytes, SYBR Green DNA, 72 h; series mostly up to 28.7 µM
How it was run: as §1

CP211 = experiment: as above; details: P. falciparum in erythrocytes, SYBR Green DNA, 72 h; series mostly up to 28.7 µM
How it was run: as §1

CP215 = experiment: as above; details: P. falciparum in erythrocytes, SYBR Green DNA, 72 h; series mostly up to 28.7 µM
How it was run: as §1

CP217 = experiment: as above; details: P. falciparum in erythrocytes, SYBR Green DNA, 72 h; series mostly up to 28.7 µM
How it was run: as §1

CP237 = experiment: as above; details: P. falciparum in erythrocytes, SYBR Green DNA, 72 h; series mostly up to 28.7 µM
How it was run: as §1

CP238 = experiment: as above; details: P. falciparum in erythrocytes, SYBR Green DNA, 72 h; series mostly up to 28.7 µM
How it was run: as §1

CP247 = experiment: as above; details: P. falciparum in erythrocytes, SYBR Green DNA, 72 h; series mostly up to 28.7 µM
How it was run: as §1

CP250 = experiment: as above; details: P. falciparum in erythrocytes, SYBR Green DNA, 72 h; series mostly up to 28.7 µM
How it was run: as §1

CP252 = experiment: as above; details: P. falciparum in erythrocytes, SYBR Green DNA, 72 h; series mostly up to 28.7 µM
How it was run: as §1

CP256 = experiment: as above; details: P. falciparum in erythrocytes, SYBR Green DNA, 72 h; series mostly up to 28.7 µM
How it was run: as §1

CP260 = experiment: as above; details: P. falciparum in erythrocytes, SYBR Green DNA, 72 h; series mostly up to 28.7 µM
How it was run: as §1

CP262 = experiment: as above; details: P. falciparum in erythrocytes, SYBR Green DNA, 72 h; series mostly up to 28.7 µM
How it was run: as §1

CP265 = experiment: as above; details: P. falciparum in erythrocytes, SYBR Green DNA, 72 h; series mostly up to 28.7 µM
How it was run: as §1

CP266 = experiment: as above; details: P. falciparum in erythrocytes, SYBR Green DNA, 72 h; series mostly up to 28.7 µM
How it was run: as §1

CP268 = experiment: as above; details: P. falciparum in erythrocytes, SYBR Green DNA, 72 h; series mostly up to 28.7 µM
How it was run: as §1

CP269 = experiment: as above; details: P. falciparum in erythrocytes, SYBR Green DNA, 72 h; series mostly up to 28.7 µM
How it was run: as §1

CP286 = experiment: as above; details: P. falciparum in erythrocytes, SYBR Green DNA, 72 h; series mostly up to 28.7 µM
How it was run: as §1

CP291 = experiment: as above; details: P. falciparum in erythrocytes, SYBR Green DNA, 72 h; series mostly up to 28.7 µM
How it was run: as §1

CP297 = experiment: as above; details: P. falciparum in erythrocytes, SYBR Green DNA, 72 h; series mostly up to 28.7 µM
How it was run: as §1

CP305 = experiment: as above; details: P. falciparum in erythrocytes, SYBR Green DNA, 72 h; series mostly up to 28.7 µM
How it was run: as §1

CP315 = experiment: as above; details: P. falciparum in erythrocytes, SYBR Green DNA, 72 h; series mostly up to 28.7 µM
How it was run: as §1

CP325 = experiment: as above; details: P. falciparum in erythrocytes, SYBR Green DNA, 72 h; series mostly up to 28.7 µM
How it was run: as §1

CP329 = experiment: as above; details: P. falciparum in erythrocytes, SYBR Green DNA, 72 h; series mostly up to 28.7 µM
How it was run: as §1

CP335 = experiment: as above; details: P. falciparum in erythrocytes, SYBR Green DNA, 72 h; series mostly up to 28.7 µM
How it was run: as §1

DIV14 = experiment: as above; details: P. falciparum in erythrocytes, SYBR Green DNA, 72 h; series mostly up to 28.7 µM
How it was run: as §1

DIV17 = experiment: as above; details: P. falciparum in erythrocytes, SYBR Green DNA, 72 h; series mostly up to 28.7 µM
How it was run: as §1

DIV30 = experiment: as above; details: P. falciparum in erythrocytes, SYBR Green DNA, 72 h; series mostly up to 28.7 µM
How it was run: as §1

Dd2 = experiment: as above; details: P. falciparum in erythrocytes, SYBR Green DNA, 72 h; series mostly up to 28.7 µM
How it was run: as §1

ECU = experiment: as above; details: P. falciparum in erythrocytes, SYBR Green DNA, 72 h; series mostly up to 28.7 µM
How it was run: as §1

FAB9 = experiment: as above; details: P. falciparum in erythrocytes, SYBR Green DNA, 72 h; series mostly up to 28.7 µM
How it was run: as §1

GB4 = experiment: as above; details: P. falciparum in erythrocytes, SYBR Green DNA, 72 h; series mostly up to 28.7 µM
How it was run: as §1

HB3 = experiment: as above; details: P. falciparum in erythrocytes, SYBR Green DNA, 72 h; series mostly up to 28.7 µM
How it was run: as §1

ICS = experiment: as above; details: P. falciparum in erythrocytes, SYBR Green DNA, 72 h; series mostly up to 28.7 µM
How it was run: as §1

JCK = experiment: as above; details: P. falciparum in erythrocytes, SYBR Green DNA, 72 h; series mostly up to 28.7 µM
How it was run: as §1

N140 = experiment: as above; details: P. falciparum in erythrocytes, SYBR Green DNA, 72 h; series mostly up to 28.7 µM
How it was run: as §1

P93_24 = experiment: as above; details: P. falciparum in erythrocytes, SYBR Green DNA, 72 h; series mostly up to 28.7 µM
How it was run: as §1

P94_40 = experiment: as above; details: P. falciparum in erythrocytes, SYBR Green DNA, 72 h; series mostly up to 28.7 µM
How it was run: as §1

PAD = experiment: as above; details: P. falciparum in erythrocytes, SYBR Green DNA, 72 h; series mostly up to 28.7 µM
How it was run: as §1

PC15 = experiment: as above; details: P. falciparum in erythrocytes, SYBR Green DNA, 72 h; series mostly up to 28.7 µM
How it was run: as §1

PC26 = experiment: as above; details: P. falciparum in erythrocytes, SYBR Green DNA, 72 h; series mostly up to 28.7 µM
How it was run: as §1

PC49 = experiment: as above; details: P. falciparum in erythrocytes, SYBR Green DNA, 72 h; series mostly up to 28.7 µM
How it was run: as §1

SC27B = experiment: as above; details: P. falciparum in erythrocytes, SYBR Green DNA, 72 h; series mostly up to 28.7 µM
How it was run: as §1

TAB109 = experiment: as above; details: P. falciparum in erythrocytes, SYBR Green DNA, 72 h; series mostly up to 28.7 µM
How it was run: as §1

TAB113 = experiment: as above; details: P. falciparum in erythrocytes, SYBR Green DNA, 72 h; series mostly up to 28.7 µM
How it was run: as §1

TAB165 = experiment: as above; details: P. falciparum in erythrocytes, SYBR Green DNA, 72 h; series mostly up to 28.7 µM
How it was run: as §1

W2 = experiment: as above; details: P. falciparum in erythrocytes, SYBR Green DNA, 72 h; series mostly up to 28.7 µM
How it was run: as §1

Luciferin 4-monooxygenase (Photinus pyralis), sequence (P08659 whole entry, looked up): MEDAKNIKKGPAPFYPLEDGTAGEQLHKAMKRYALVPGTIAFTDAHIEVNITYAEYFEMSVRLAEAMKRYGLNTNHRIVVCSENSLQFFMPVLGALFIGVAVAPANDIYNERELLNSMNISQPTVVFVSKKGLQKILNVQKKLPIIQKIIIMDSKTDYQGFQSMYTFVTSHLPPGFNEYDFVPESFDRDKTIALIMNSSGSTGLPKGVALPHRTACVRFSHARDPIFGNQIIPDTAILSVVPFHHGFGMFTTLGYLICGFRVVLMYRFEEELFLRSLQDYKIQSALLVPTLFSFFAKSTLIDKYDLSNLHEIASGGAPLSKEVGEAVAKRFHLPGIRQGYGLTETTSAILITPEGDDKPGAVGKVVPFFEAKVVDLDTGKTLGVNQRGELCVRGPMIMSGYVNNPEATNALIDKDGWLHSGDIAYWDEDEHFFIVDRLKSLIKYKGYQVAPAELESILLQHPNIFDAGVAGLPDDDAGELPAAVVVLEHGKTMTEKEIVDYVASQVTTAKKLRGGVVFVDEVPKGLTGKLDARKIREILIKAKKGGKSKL
Ubiquitin carboxyl-terminal hydrolase 1 (Homo sapiens), sequence (O94782 whole entry, looked up): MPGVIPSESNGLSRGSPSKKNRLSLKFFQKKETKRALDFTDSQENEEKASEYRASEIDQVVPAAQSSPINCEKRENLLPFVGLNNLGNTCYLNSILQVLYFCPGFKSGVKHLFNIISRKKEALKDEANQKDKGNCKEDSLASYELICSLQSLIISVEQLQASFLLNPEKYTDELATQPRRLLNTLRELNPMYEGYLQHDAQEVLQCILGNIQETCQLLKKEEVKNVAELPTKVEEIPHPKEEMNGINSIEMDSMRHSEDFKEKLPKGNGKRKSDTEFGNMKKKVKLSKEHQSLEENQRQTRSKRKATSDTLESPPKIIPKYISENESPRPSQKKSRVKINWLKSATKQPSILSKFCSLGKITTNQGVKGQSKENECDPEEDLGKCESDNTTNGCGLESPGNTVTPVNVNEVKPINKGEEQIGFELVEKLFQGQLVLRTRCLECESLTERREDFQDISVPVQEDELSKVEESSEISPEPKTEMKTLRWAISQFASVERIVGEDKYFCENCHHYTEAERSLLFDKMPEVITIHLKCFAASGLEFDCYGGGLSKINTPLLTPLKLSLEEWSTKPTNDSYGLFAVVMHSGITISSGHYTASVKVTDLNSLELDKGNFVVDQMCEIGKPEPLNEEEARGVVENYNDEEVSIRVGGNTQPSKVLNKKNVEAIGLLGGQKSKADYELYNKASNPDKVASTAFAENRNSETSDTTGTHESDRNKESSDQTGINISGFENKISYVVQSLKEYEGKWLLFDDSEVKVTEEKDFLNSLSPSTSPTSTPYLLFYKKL

CCOC(=O)C(CS)NCCN[C@@H](CS)C(=O)OCC (stereo not given in full)
active: Potency [4] 10.2 µM
inactive: Potency [1] | Potency [2] | Potency [3] | Potency [5] | activity, negative = inhibition ([6]; parasite line A) -2.53% | activity, negative = inhibition ([6]; parasite line B) -3.46% | Potency (3D7) | Potency (7G8) | Potency (AA1029) | Potency (AS120) | Potency (ATS189) | Potency (ATS95) | Potency (C2A) | Potency (CP185) | Potency (CP191) | Potency (CP192) | Potency (CP194) | Potency (CP201) | Potency (CP203) | Potency (CP211) | Potency (CP215) | Potency (CP217) | Potency (CP237) | Potency (CP238) | Potency (CP247) | Potency (CP250) | Potency (CP252) | Potency (CP256) | Potency (CP260) | Potency (CP262) | Potency (CP265) | Potency (CP266) | Potency (CP268) | Potency (CP269) | Potency (CP286) | Potency (CP291) | Potency (CP297) | Potency (CP305) | Potency (CP315) | Potency (CP325) | Potency (CP329) | Potency (CP335) | Potency (DIV14) | Potency (DIV17) | Potency (DIV30) | Potency (Dd2) | Potency (ECU) | Potency (FAB9) | Potency (GB4) | Potency (HB3) | Potency (ICS) | Potency (JCK) | Potency (N140) | Potency (P93_24) | Potency (P94_40) | Potency (PAD) | Potency (PC15) | Potency (PC26) | Potency (PC49) | Potency (SC27B) | Potency (TAB109) | Potency (TAB113) | Potency (TAB165) | Potency (W2)

Source: PubChem BioAssay (NCATS)
